Source: PubChem BioAssay
Beta2AR agonist = agonists of human beta-2 adrenergic receptor inducing internalization; Am2.2-beta2AR cells, FAP receptor internalization, flow cytometry; AID 504454; response, % (no concentration beside the values); 340,000 compounds, 0.43% hits;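 active = response above a set limit, near 3 SD of response in nonfluorescent compounds, cut at about 42% in these data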
MEKK2 WT-MEK5 = raises or lowers MEK5 binding to wildtype human MEKK2 PB1 domain; bead flow cytometry, Alexa488-MEK5 binding to MEKK2 WT; actives lie on both sides; binding response (% of control), % at 10 µM; 290,000 compounds, 1.1% hits; AID 1531; in the data active = binding response below about 67% or above about 130%
GRK2 inh = human GRK2 inhibition via aptamer displacement. P25098. inhibition of aptamer binding, % at 10 µM. AID 488847. 330,000 compounds, 0.59% hits. bead flow cytometry, FAM-aptamer displacement from GRK2;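 active = inhibition of aptamer binding above 40%, roughly 3 SD of noise, on plates passing a quality check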;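 note: median bead fluorescence of bound FAM aptamer so fluorescent compounds give negative values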
MEKK2mut PB1 HTS = signal of MEK5 binding to mutant human MEKK2 PB1 domain; bead flow cytometry, Alexa488-MEK5 binding to MEKK2 mutant; percent response, % at 10 µM; 290,000 compounds, 0.35% hits; AID 1530; in the data active = percent response above about 24%, passing the limit was not always enough
MEKK3 PB1 HTS = raises or lowers MEK5 binding to the human MEKK3 PB1 domain | Q99759 | bead-based flow cytometry, Alexa488-MEK5 binding to MEKK3; actives lie on both sides; 0 = blocked by unlabeled MEK5, 100 = vehicle | binding response (% of control), % at 10 µM | 290,000 compounds, 1.4% hits | AID 1529;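 active = binding response more than 3 SD above or below the average of its plate-row segment, actives on both sides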;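 note: Alexa488 bead fluorescence after subtracting the streptavidin-only scavenger bead signal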
Beta2AR ag CP1 = human beta-2 adrenergic receptor agonism, cherry pick; shares compounds with Beta2AR agonist; Am2.2-beta2AR cells, FAP surface receptor, flow cytometry; hits give low values; 1,100 compounds, 25% hits; AID 540358; percent response (surface receptor), % at 10 µM;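 active = surface receptor percent response at or below 58%, roughly 3 SD from nonfluorescent compounds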
B2AR FAP counter = flagged in Am2.2 fluorescence counterscreen for beta-2AR agonists; shares compounds with Beta2AR agonist; Am2.2 cells, FAP fluorogen flow cytometry; hits give low values; 1,100 tested, under 10 active; calls only at 10 µM;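 active = percent response below a set limit in fluorescence channel 1 and below 50% in channel 8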
* hit, by the source's call; i = inactive; nt = not tested or not shown; + = active, no number. Compounds with a hit are over-represented: about 2.9% of the library has one in this group of screens.

SMILES	Beta2AR agonist	MEKK2 WT-MEK5	GRK2 inh	MEKK2mut PB1 HTS	MEKK3 PB1 HTS	Beta2AR ag CP1	B2AR FAP counter
Cc1cc(Nc2ccc(C)c(C)c2)c2ccccc2n1	4	106	0	4	91	nt	nt
Cc1cc(Br)ccc1NC(=O)CN(C)C(=O)C1CCN(c2ncnc3sc(C)c(C)c23)CC1	23	nt	nt	nt	nt	nt	nt
Oc1ccc(NCc2ccccc2OCc2ccccc2)cc1	-12	92	0	-1	97	124	i
Cc1ccc2nc(C)cc(C(=O)OCC(=O)c3ccc(Cl)c([N+](=O)[O-])c3)c2c1	53*	nt	1	nt	nt	109	i
NC(=O)c1cc2c3ccccc3ccn2c1-c1ccccc1	43*	105	2	3	108	101	i
COc1cccc(NC(=O)c2ccccc2N2C(=O)C3C4C=CC(C4)C3C2=O)c1 (configuration not stated)	-2	102	0	1	104	nt	nt
Cc1csc(NC(=O)CCc2c(C)nc3cc(-c4ccc(Cl)cc4)nn3c2C)n1	63*	106	1	-2	115	69	i
COc1ccccc1C(=O)N/C(=C\c1cn(C)c2ccccc12)C(=O)N1CCOCC1	6	99	0	0	100	nt	nt
O=C(CCS(=O)(=O)c1ccccc1)Nc1nc2c(s1)COc1ccccc1-2	59*	99	0	1	98	101	i
CCCNC(=O)CN1C(=O)COc2ccc(S(=O)(=O)N3CC(C)CC(C)C3)cc21 (configuration not stated)	-5	101	1	2	95	nt	nt
N=c1n(CC(=O)c2ccc([N+](=O)[O-])cc2)c2ccccc2n1Cc1ccccc1Cl	93*	122	0	0	103	24*	+
CCOc1ncccc1C(=O)Nc1ccc(-c2ccc3nnc(C)n3n2)cc1	44*	102	3	-2	111	107	i
Clc1ccc(-n2nnnc2Sc2ncnc3sccc23)cc1	54*	103	1	3	102	35*	i
Cc1cccc(C2c3[nH]c4ccccc4c3CCN2C(=O)c2noc3c2CCCC3)n1 (configuration not stated)	0	95	0	-5	99	nt	nt
Cc1ccc2c(c1)C(=O)N(CCCCO)C2=O	84*	98	3	0	90	100	i
CCN(CC)S(=O)(=O)c1ccc(N2CCOCC2)c(NC(=S)NC(=O)c2ccco2)c1	-11	88	3	-12	86	nt	nt
Cc1ccc(/C(=N/Nc2ncnc3ccccc23)C(=O)O)cc1	2	100	1	2	99	94	i
CC(Oc1ccc2c(c1)oc(=O)c1ccccc12)C(=O)NC(Cc1c[nH]c2ccc(O)cc12)C(=O)O (configuration not stated)	-3	94	2	-3	95	nt	nt
COC1CCCN(C(=O)c2cccc(OC3CCN(S(C)(=O)=O)CC3)c2)C1 (configuration not stated)	0	94	4	4	99	nt	nt
CN(Cc1cccc(Cl)c1Cl)C(=O)c1cc(S(=O)(=O)N2CCOCC2)ccc1F	5	nt	1	nt	nt	nt	nt
Cc1ccc(S(=O)(=O)NC(C)(C)CN2CCC(Cc3ccccc3)CC2)cc1	50*	125	0	28	108	107	i
Cc1ccc(S(=O)(=O)Nc2ccccc2C(=O)N2CCCCC2)cc1	-2	107	0	9	101	nt	nt
N=c1oc2ccc(Cl)cc2cc1C(=O)Nc1ccc(F)cc1	4	110	0	2	104	nt	nt
CCN(CC)CCNC(=O)COc1ccc(OC)cc1	1	94	12	-8	94	nt	nt
Cc1ccc(NC(=O)CN2C(=O)/C(=C3\SC(=S)N(C4CCS(=O)(=O)C4)C3=O)c3ccccc32)cc1 (configuration not stated)	49*	87	nt	10	100	83	i
